Data on 11 molecules can be found in PubChem BioAssay (Tox21).

Experiment [1] in a line: Human pregnane X receptor (PXR) small molecule agonists, qHTS cell viability counter screen (AID 1346977). Note: nearly all actives have a fitted effect of over 50% in size. Note: potency is the fitted concentration of half-maximal effect. Summed up:
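PXR-Luc HepG2 cells in medium with 5% charcoal-stripped FBS were pre-incubated 5hr, then exposed to compounds for 24hr at 37C. Viability was read in the same wells by CellTiter-Fluor fluorescence, reagent added after 23hr with a 1hr incubation.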
On the technique in general: In qHTS, concentration-response curves come from the screen itself.

The nature of experiment [2]: Caspase-3/7 induction in HepG2 cells by small molecules, qHTS assay (AID 1346978). Note: nearly all actives have a fitted effect of over 15% in size. Note: potency is the fitted concentration of half-maximal effect. Summed up:
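Wild-type HepG2 cells (2,000/well) were settled 5 h at 37 C, 5% CO2, then exposed to compounds in DMSO for 17 h. Caspase-3/7 activity was read by luminescence 30 min after adding Caspase-Glo 3/7 reagent at room temperature.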

Experiment [3] can be described thus: Caspase-3/7 induction in CHO-K1 cells by small molecules, qHTS cell viability counter screen (AID 1346979). Note: nearly all actives have a fitted effect of over 35% in size. Note: potency is the fitted concentration of half-maximal effect. Summed up: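 Wild-type CHO-K1 cells were seeded at 1,500 per well, rested 5hr at 37 C, then exposed to compounds in DMSO. After 16hr, CellTiter-Fluor reagent was added and fluorescence read 1hr later as the viability measure.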
Experiment [4] is described as follows: Caspase-3/7 induction in CHO-K1 cells by small molecules, qHTS assay (AID 1346980). Note: nearly all actives have a fitted effect of over 15% in size. Summed up:
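Wild-type cells were seeded at 1,500 per well and settled 5 hr at 37 C, 5% CO2, then exposed to DMSO-dissolved compounds for 17 hr. Caspase-Glo 3/7 reagent was added, and luminescence was read after 30min at room temperature.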

Experiment [5] can be described thus: Caspase-3/7 induction in HepG2 cells by small molecules, qHTS cell viability counter screen (AID 1346981). Note: nearly all actives have a fitted effect of over 30% in size. Note: potency is the fitted concentration of half-maximal effect. In outline:
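Cell viability is measured as a cytotoxicity counter screen alongside the Caspase-Glo 3/7 readout in identical wells. Wild-type HepG2 cells are treated with test compounds for 16 hr at 37 C before CellTiter-Fluor addition and a 1-hr incubation.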

Experiment [6] addresses Nuclear receptor subfamily 1 group I member 2 (Homo sapiens) (UniProt O75469). The experiment in a line: Human pregnane X receptor (PXR) small molecule agonists, qHTS assay (AID 1346982). Note: nearly all actives have a fitted effect of over 35% in size. Note: potency is the fitted concentration of half-maximal effect. Summed up:
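Cells: HepG2 stably carrying PXR-Luc. Medium held 5% charcoal-stripped FBS. Compounds in DMSO added after 5 hr plating, incubated 24 hr, then luminescence quantified with ONE-Glo.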

Experiment [7] addresses Cytochrome P450 2C19 (Homo sapiens) (UniProt P33261). In words: Cytochrome P450 Family 2 Subfamily C Member 19 (CYP2C19) small molecule antagonists: luciferase reporter qHTS assay (AID 1671197). For activity change, negative = inhibition: series mostly up to about 120 µM. Note: nearly all actives have a fitted effect of over 65% in size. Note: potency is the fitted concentration of half-maximal effect. In outline: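 Inhibition of CYP2C19 was scored from loss of luminescence in a P450-Glo proluciferin substrate assay, NADPH-started and run 1 h at 37C, with ketoconazole as positive control.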

In experiment [8] the target is Cytochrome P450 2C9 (Homo sapiens) (UniProt P11712). The experiment in a line: Cytochrome P450 Family 2 Subfamily C Member 9 (CYP2C9) small molecule antagonists: luciferase reporter qHTS assay (AID 1671198). For activity change, negative = inhibition: series mostly up to about 120 µM. Note: nearly all actives have a fitted effect of over 50% in size. Note: potency is the fitted concentration of half-maximal effect. In outline: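 CYP2C9 activity was measured with a P450-Glo proluciferin substrate. Enzyme–substrate mix was held with compound for 10 min at room temperature, then NADPH regeneration solution was added for 1 h at 37C. Luciferin product was read as luminescence.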
Cytochrome P450 2C9 (Homo sapiens), sequence (P11712 whole entry, looked up): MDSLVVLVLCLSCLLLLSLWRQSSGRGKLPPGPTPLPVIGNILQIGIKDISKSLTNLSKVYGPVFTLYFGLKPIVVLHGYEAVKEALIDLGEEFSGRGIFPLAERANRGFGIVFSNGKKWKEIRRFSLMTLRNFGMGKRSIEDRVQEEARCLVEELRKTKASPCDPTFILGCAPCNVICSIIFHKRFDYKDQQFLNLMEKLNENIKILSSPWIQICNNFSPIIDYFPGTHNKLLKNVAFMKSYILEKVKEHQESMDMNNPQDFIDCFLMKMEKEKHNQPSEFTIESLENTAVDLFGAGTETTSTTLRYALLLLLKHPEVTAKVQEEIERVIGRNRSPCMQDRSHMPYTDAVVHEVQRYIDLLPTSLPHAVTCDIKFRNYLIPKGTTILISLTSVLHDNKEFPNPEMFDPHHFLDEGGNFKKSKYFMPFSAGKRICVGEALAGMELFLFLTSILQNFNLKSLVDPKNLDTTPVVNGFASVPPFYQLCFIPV

The target in experiment [9] is Cytochrome P450 1A2 (Homo sapiens) (UniProt P05177). In words: Cytochrome P450 Family 1 Subfamily A Member 2 (CYP1A2) small molecule antagonists: luciferase reporter qHTS assay (AID 1671199). For activity change, negative = inhibition: series mostly up to about 120 µM. Note: nearly all actives have a fitted effect of over 50% in size. Note: potency is the fitted concentration of half-maximal effect. In outline: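 Compounds were incubated with CYP1A2 and a luminogenic proluciferin substrate for 10 min at room temperature before the reaction was started with NADPH regeneration solution. After 1 h, detection reagent was added and light output, proportional to CYP activity, was recorded.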
Cytochrome P450 1A2 (Homo sapiens), sequence (P05177 whole entry, looked up): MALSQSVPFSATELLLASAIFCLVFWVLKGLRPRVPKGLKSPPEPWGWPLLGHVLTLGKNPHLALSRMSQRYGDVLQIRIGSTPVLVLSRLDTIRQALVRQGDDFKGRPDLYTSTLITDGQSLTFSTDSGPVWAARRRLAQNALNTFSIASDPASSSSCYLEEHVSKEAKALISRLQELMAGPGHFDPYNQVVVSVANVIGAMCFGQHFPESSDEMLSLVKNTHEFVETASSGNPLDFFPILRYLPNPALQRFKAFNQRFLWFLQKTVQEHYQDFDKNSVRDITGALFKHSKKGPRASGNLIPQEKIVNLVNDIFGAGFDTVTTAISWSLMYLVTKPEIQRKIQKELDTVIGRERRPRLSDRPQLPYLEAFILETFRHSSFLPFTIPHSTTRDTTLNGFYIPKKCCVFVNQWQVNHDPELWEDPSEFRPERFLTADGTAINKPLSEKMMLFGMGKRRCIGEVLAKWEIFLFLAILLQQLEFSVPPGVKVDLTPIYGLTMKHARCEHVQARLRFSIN

Experiment [10] has as its target Voltage-gated inwardly rectifying potassium channel KCNH2 (Homo sapiens) (UniProt Q12809). The experiment in a line: Human Ether-a-go-go-Related Gene (hERG) channel small molecule antagonists: fluorescence cell-based qHTS assay (AID 1671200).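 For activity change, negative = inhibition: hERG-expressing U2OS cells given a thallium stimulus after FluxOR II dye loading; series mostly up to about 77 µM.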 Note: nearly all actives have a fitted effect of over 50% in size. Note: potency is the fitted concentration of half-maximal effect. Summed up: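 U2OS cells expressing the channel were plated at 1000 cells/well, incubated overnight at 37 C, then loaded with FluxOR II thallium-sensitive dye for 1 h at room temperature in the dark, with a further 10 min at room temperature before stimulation.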
Background: hERG is a cardiac potassium channel; its block is linked to QT prolongation.

For experiment [11], the target named is Cytochrome P450 3A4 (Homo sapiens) (UniProt P08684). In words: Cytochrome P450 Family 3 Subfamily A Member 4 (CYP3A4) small molecule antagonists: luciferase reporter qHTS assay (AID 1671201). For activity change, negative = inhibition: series mostly up to about 120 µM. Note: nearly all actives have a fitted effect of over 50% in size. Note: potency is the fitted concentration of half-maximal effect. Summed up:
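P450-Glo CYP3A4 system with proluciferin substrate; compounds preincubated 10 min RT with enzyme-substrate mix, then NADPH regeneration added for 1 h RT. Detection reagent 20 min, luminescence read as relative luminescence units.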
Background: A reporter such as luciferase makes a cellular process visible.

The target of experiment [12] is Nuclear receptor subfamily 1 group I member 2 (Rattus norvegicus) (UniProt Q9R1A7). In words: Rat pregnane X receptor (rPXR) activation by small molecules, qHTS assay (AID 1346983). Note: nearly all actives have a fitted effect of over 20% in size. The conditions noted are these: rPXR luciferase reporter cells, One-Glo luminescence, 24 h; max activation: stronger effect = higher value. Summed up: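 Cell-based rPXR luciferase reporter assay, 2,000 cells per well, rested 5hr at 37 C before compound addition in DMSO, then 24 hr at 37 C. One-Glo reagent was added and luminescence read after 30 min at room temperature.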
Nuclear receptor subfamily 1 group I member 2 (Rattus norvegicus), sequence (Q9R1A7 whole entry, looked up): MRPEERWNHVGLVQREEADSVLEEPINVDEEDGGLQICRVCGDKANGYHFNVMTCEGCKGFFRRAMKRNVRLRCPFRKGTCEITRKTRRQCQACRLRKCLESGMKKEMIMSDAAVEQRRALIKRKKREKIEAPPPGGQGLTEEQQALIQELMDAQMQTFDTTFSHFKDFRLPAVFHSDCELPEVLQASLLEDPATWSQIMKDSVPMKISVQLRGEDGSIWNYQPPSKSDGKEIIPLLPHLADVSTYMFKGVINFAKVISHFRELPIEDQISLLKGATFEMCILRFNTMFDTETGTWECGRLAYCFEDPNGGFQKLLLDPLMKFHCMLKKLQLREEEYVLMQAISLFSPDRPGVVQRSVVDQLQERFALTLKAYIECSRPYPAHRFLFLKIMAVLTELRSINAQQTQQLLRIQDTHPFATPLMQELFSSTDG

The target in experiment [13] is Nuclear receptor subfamily 1 group I member 2 (Homo sapiens) (UniProt O75469). The experiment in a line: CYP3A4 induction through human pregnane X receptor (PXR) by small molecules, qHTS assay (AID 1346984). Note: nearly all actives have a fitted effect of over 40% in size. In outline:
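Quantitative HTS in DPX-2 cells, i.e. HepG2 transfected with PXR response element and CYP3A4-promoter luciferase. Compounds in DMSO incubated 24hr at 37C; then P450-Glo CYP3A4 substrate, 3uM final, 3hr; One-Glo luminescence.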

The target is the same in experiment [14]. The experiment in a line: Human pregnane X receptor (PXR) activation by small molecules, qHTS assay (AID 1346985). Note: nearly all actives have a fitted effect of over 40% in size. In outline:
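DPX-2 cells (HepG2 co-transfected with a PXR response element and a CYP3A4-promoter luciferase construct) were seeded at 2,000 per well, rested 5 hr at 37C, then exposed to DMSO-dissolved compounds for 24 hr. Activation was read as luciferase luminescence.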

The target in experiment [15] is Cytochrome P450 2D6 (Homo sapiens) (UniProt P10635). In words: Cytochrome P450 Family 2 Subfamily D Member 6 (CYP2D6) small molecule antagonists: luciferase reporter qHTS assay (AID 1671196). For activity change, negative = inhibition: series mostly up to about 120 µM. Note: nearly all actives have a fitted effect of over 50% in size. Note: potency is the fitted concentration of half-maximal effect. In outline: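 Enzyme and proluciferin substrate were first combined with test chemical for 10 min at room temperature. Adding NADPH regeneration solution started a 1 h reaction, stopped with luciferin detection reagent and read by luminescence 20 min later.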
Cytochrome P450 2D6 (Homo sapiens), sequence (P10635 whole entry, looked up): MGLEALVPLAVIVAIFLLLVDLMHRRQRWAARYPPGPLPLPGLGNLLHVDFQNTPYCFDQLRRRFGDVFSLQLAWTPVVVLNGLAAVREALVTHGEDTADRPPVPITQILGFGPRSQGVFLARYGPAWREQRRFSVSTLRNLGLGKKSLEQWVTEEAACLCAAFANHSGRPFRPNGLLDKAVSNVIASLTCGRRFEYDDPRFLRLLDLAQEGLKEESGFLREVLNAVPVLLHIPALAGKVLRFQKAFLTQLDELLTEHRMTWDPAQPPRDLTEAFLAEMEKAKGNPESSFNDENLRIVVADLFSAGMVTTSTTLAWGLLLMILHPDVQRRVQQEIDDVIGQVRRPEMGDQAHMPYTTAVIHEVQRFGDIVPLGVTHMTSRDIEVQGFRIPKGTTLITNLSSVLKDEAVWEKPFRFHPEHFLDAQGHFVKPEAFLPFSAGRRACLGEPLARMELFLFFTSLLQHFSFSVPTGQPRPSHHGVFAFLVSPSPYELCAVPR

Where “and” joins values, the source holds several entries; their conditions need not be identical. Identical values can stand only once. Results filed as inconclusive are left out. The source holds several records for some structures; these can differ, active in one and inactive in another. Calls of active or inactive are those of the source. Calls come from the whole dose curve; as a rule, active = well fitted curve in the direction sought with a large enough effect in the repeat runs; inconclusive = weak or mixed curves; inactive = no such curve, though single readings can be large; an effect the other way counts as inactive or inconclusive.
% is set by controls: 0 for no effect and ±100 for the full control effect.

Nuclear receptor subfamily 1 group I member 2 (Homo sapiens), sequence (O75469 whole entry, looked up): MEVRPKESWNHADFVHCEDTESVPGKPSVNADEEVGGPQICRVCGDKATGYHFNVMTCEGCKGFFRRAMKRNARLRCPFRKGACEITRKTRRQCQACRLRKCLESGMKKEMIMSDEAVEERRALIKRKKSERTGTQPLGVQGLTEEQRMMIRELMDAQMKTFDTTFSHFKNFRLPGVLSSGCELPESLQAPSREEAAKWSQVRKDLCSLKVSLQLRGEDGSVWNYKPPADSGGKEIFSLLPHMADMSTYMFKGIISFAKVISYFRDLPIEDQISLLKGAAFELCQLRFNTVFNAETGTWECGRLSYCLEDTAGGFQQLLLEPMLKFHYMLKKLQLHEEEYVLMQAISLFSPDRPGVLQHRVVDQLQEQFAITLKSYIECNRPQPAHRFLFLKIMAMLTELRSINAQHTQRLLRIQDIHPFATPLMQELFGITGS
Voltage-gated inwardly rectifying potassium channel KCNH2 (Homo sapiens), sequence (Q12809 whole entry, looked up): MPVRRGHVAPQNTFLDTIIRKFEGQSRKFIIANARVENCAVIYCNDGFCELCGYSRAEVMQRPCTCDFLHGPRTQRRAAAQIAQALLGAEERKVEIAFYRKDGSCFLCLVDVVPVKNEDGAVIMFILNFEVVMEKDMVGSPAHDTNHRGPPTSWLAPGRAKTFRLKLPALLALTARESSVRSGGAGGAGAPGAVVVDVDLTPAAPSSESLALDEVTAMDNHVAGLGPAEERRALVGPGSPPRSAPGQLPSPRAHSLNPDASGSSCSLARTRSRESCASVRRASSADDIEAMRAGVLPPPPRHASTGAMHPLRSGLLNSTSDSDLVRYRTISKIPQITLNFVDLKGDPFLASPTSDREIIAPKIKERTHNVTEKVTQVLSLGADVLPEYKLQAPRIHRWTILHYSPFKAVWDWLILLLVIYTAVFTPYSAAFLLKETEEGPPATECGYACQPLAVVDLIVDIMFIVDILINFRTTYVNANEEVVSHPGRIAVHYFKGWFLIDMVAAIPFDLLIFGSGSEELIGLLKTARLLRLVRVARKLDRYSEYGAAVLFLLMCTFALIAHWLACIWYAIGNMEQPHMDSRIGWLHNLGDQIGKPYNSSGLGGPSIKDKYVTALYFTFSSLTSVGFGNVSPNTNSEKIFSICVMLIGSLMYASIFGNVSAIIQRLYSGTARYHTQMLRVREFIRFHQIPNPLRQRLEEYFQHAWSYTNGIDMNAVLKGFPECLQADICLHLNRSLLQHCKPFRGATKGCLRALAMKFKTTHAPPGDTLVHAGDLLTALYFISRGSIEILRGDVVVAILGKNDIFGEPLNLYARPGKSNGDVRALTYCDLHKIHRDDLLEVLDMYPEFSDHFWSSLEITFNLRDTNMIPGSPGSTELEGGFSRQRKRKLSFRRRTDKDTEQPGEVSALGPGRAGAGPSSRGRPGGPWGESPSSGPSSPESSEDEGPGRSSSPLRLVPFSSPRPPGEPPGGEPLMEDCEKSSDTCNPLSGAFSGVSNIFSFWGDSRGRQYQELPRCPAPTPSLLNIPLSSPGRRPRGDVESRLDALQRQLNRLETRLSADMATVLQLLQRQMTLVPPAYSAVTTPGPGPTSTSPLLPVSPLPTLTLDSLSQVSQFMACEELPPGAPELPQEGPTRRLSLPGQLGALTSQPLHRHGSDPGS
Cytochrome P450 2C19 (Homo sapiens), sequence (P33261 whole entry, looked up): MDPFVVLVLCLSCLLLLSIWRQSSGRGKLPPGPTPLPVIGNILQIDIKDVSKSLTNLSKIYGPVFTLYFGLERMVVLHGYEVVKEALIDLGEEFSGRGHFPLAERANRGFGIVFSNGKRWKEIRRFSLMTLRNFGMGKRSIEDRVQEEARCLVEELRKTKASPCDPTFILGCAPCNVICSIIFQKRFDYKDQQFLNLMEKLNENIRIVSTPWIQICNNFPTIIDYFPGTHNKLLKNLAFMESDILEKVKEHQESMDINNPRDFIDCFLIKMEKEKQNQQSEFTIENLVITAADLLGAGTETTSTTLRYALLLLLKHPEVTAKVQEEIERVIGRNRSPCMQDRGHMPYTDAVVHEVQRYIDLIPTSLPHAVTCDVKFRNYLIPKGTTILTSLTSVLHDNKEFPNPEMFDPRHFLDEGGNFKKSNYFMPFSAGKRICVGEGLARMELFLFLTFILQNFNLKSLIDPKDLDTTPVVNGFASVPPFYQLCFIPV
Cytochrome P450 3A4 (Homo sapiens), sequence (P08684 whole entry, looked up): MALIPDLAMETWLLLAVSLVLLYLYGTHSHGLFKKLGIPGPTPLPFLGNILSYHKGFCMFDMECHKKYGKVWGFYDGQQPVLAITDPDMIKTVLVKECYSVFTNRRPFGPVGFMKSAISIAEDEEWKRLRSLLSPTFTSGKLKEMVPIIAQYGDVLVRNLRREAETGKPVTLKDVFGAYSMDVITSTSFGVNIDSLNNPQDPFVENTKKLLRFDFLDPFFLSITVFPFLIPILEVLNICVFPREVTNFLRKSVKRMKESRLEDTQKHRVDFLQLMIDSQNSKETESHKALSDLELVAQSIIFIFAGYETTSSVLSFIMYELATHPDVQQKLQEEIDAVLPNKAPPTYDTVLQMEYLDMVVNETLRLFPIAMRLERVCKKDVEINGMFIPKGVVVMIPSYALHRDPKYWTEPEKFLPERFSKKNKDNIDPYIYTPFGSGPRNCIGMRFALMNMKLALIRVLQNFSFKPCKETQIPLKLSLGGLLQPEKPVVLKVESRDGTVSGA

Take `c1cc(-c2ccncc2)ccn1`: the Potency entry in experiment [1], in experiment [2], in experiment [3], in [4], in experiment [5] and in experiment [6] was “inactive” each time. In addition, the Potency entry in [10] and in experiment [11] was “inactive” throughout. Moreover, the Potency is 35.9 µM (active) in experiment [7]; 40.3 µM (active) and 35.6 µM (active) in [8]; 40.3 µM (active) and 35.6 µM (active) in experiment [9].
Regarding `O=C(c1ccc(OCCN2CCCCC2)cc1)c1c(-c2ccc(O)cc2)sc2cc(O)ccc12`, the Potency is 21.7 µM (active) and 24.3 µM (active) and 23.7 µM (active) in experiment [1]; 68.7 µM (active) and inactive in [2]; 54.5 µM (active) and 61.1 µM (active) and 26.6 µM (active) in [3]; 61.2 µM (active) and 61.1 µM (active) in experiment [5]; 21.9 µM (active) and 43.6 µM (active) in experiment [10]. In [4], the Potency result is “inactive”.
As to `CN1C(C(=O)Nc2ccccn2)=C(O)c2ccccc2S1(=O)=O`, the Potency result in experiment [1], in experiment [2], in experiment [3], in experiment [4], in experiment [5] and in [13] was “inactive” throughout. Further, the Potency entry in experiment [14], in experiment [7], in [9], in [10] and in experiment [11] was “inactive” throughout. For the same molecule, in [12], the max activation was -2.52% (inactive). Besides, the Potency in experiment [15] is 40.3 µM (active) and inactive; in experiment [8], 12.7 µM (active) and 13.8 µM (active).
In the case of `Cn1cnc([N+](=O)[O-])c1Sc1ncnc2nc[nH]c12`, the Potency result in experiment [2], in [4], in experiment [6], in experiment [8], in experiment [9] and in [10] was “inactive” in each case. Also, in experiment [11], the Potency entry was “inactive”. Also, the Potency was 51.1 µM (active) in experiment [3]; 48.2 µM (active) in experiment [5]; 44.5 µM (active) and inactive in [15].
As to `O=C(c1ccccc1)c1ccc(O)cc1O`, the Potency result in experiment [1], in [2], in experiment [4], in experiment [5] and in [10] was “inactive” in each case. Besides, the Potency in experiment [6] was 62.3 µM (active) and 61.1 µM (active); in experiment [15], 8.12 µM (active) and 20 µM (active); in experiment [7], 9.11 µM (active) and 22.4 µM (active); in experiment [8] it was 57.5 µM (active) and 39.9 µM (active); in experiment [9] it was 25.7 µM (active) and 31.7 µM (active); in [11], 14.4 µM (active) and 25.2 µM (active).
`CCCCNS(=O)(=O)c1ccccc1`: the Potency entry in [1], in experiment [2], in experiment [3], in [4], in [5] and in [15] was “inactive” in each case. The Potency result in experiment [9], in [10] and in [11] was “inactive” each time. Also, the Potency in [8] is 35.1 µM (active) and 35.6 µM (active).
Turning to `Cc1c(OCC(F)(F)F)ccnc1CS(=O)c1nc2ccccc2[nH]1` (stereo unspecified), the Potency result in experiment [1], in [2], in experiment [4], in [5] and in [10] was “inactive” throughout. The Potency in [15] was 2.83 µM (active) and 1.23 µM (active); in experiment [7], 5.64 µM (active) and 3.89 µM (active); in experiment [8] it was 35.6 µM (active) and 12.3 µM (active); in [9], 31.7 µM (active) and 13.8 µM (active).
As to `CCCCc1oc2ccccc2c1C(=O)c1cc(I)c(OCCN(CC)CC)c(I)c1`, the Potency in experiment [1] was 43.6 µM (active) and 26.6 µM (active); in experiment [3] it was 48.9 µM (active); in [5], 48.9 µM (active); in experiment [6] it was 3.09 µM (active) and 4.22 µM (active). The Potency entry in [4] was “inactive”.
For `Cc1ccc(C(=O)c2cc(O)c(O)c([N+](=O)[O-])c2)cc1`, the results for the Potency in [1], in [3] and in experiment [5] were 21.7 µM (active), 43.3 µM (active) and 43.3 µM (active), respectively. Also, the Potency entry in [2], in experiment [4], in experiment [15], in experiment [9] and in experiment [10] was “inactive” each time.
Regarding `O=C(Nc1ccc([N+](=O)[O-])cc1Cl)c1cc(Cl)ccc1O`, the Potency is 1.22 µM (active) and 1.46 µM (active) in experiment [1]; 2.17 µM (active) and 2.59 µM (active) in experiment [3]; 686 nM (active) and 291 nM (active) in experiment [6]; 25.2 µM (active) in [8]; 20 µM (active) in experiment [9]. The Potency entry in [2], in [4], in experiment [15] and in experiment [10] was “inactive” in each case. Further, the activity change, negative = inhibition is -2.19% [at 23.6 µM] (inactive) in experiment [7] and -15.9% [at 23.6 µM] (inactive) in [9].
`CC(C)=CCC/C(C)=C\CO`: the Potency result in experiment [1], in experiment [2], in [3], in [4], in [5] and in experiment [10] was “inactive” each time.
